Test results reported in PubChem BioAssay (Tox21).
Inconclusive results are not listed. Activity calls are given as the source filed them. Unless noted, calls follow the shape of the full dose curve.

Tests used:
[1] = Nuclear factor erythroid 2-related factor 2/antioxidant responsive element (Nrf2/ARE) small molecule agonists: luciferase reporter gene qHTS assay in human keratinocytes (AID 1919969); also: nearly all actives have a fitted effect of over 35% in size; also: potency is read from the fitted curve at half-maximal effect
[2] = molecular target: Gonadotropin-releasing hormone receptor (Homo sapiens) (UniProt P30968); assay: Human gonadotropin-releasing hormone receptor (GnRHR) small molecule agonists, calcium flux assay in GnRHR-HEK293 cells (AID 1920063); also: nearly all actives have a fitted effect of over 35% in size
Sequence of Gonadotropin-releasing hormone receptor (Homo sapiens) (P30968 whole entry, looked up): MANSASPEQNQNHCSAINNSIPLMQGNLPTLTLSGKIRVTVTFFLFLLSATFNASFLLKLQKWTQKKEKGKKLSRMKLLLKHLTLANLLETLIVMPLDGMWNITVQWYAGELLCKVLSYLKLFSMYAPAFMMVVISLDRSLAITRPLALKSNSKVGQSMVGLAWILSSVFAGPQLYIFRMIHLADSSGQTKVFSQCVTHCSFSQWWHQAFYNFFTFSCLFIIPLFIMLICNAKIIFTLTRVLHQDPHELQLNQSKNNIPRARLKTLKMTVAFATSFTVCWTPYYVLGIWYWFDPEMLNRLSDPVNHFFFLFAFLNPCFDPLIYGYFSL
Method in brief: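 We seeded human GnRHR-expressing HEK293 cells for 18 hours, loaded them with calcium dye for an hour at 37 C, added test compounds, and recorded fluorescence intensity kinetically for three minutes.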

[3] = molecular target: KiSS-1 receptor (Homo sapiens) (UniProt Q969F8); assay: Human kisspeptin (KISS1R) small molecule agonists, calcium flux assay in KISS1R-HEK293 cells (AID 1920064; active = well fitted activation curve with a large enough effect in the repeat runs)
Sequence of KiSS-1 receptor (Homo sapiens) (Q969F8 whole entry, looked up): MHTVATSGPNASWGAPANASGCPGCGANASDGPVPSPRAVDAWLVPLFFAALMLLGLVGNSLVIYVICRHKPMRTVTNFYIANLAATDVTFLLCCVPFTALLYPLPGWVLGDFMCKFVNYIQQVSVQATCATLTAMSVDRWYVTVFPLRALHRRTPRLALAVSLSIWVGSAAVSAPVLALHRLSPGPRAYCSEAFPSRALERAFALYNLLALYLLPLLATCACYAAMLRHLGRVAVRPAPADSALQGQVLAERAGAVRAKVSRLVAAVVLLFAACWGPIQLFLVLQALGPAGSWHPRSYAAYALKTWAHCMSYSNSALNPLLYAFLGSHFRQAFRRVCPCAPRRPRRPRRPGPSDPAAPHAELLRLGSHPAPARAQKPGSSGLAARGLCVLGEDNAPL
Method in brief: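 Kinetic calcium assay, 1 s sampling over 3 min at Ex/Em 480/540, in HEK293 cells engineered with human KISS1R; compounds delivered in DMSO after 1 h dye loading.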

[4] = G protein-coupled receptor (GPCR) small molecule agonists, calcium flux assay: HEK293 wild type cell line counter screen (AID 1920065)
Method in brief: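 Calcium-sensitive dye, loaded 1 h at 37 C into cells cultured 18 h, reports compound-evoked calcium release as fluorescence (Ex/Em 480/540), measured over 3 min. Agonist mode; 15-point titrations, triplicate.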

[5] = p53 small molecule agonists, cell-based qHTS assay with human liver microsomes (AID 1963577);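 also: p53 response element beta-lactamase reporter cells with liver microsomes plus NADPH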
Method in brief: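 16 h, 37 C exposure of p53RE-bla cells to compounds with human liver microsomes and NADPH (0.5 mg/mL final each); detection via LiveBLAzer mixture, 2 h dark at room temperature.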

[6] = p53 small molecule agonists, cell-based qHTS assay with rat liver microsomes (AID 1963578)
Method in brief: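 With rat liver microsomes and NADPH present (0.5 mg/mL final each), p53RE-bla cells are treated with compound for 16 h at 37 C. LiveBLAzer detection mixture is then applied for 2 h at room temperature in the dark.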

[7] = p53 small molecule agonists, cell-based qHTS assay with human liver microsomes: qHTS cell viability counter screen (AID 1963579); also: nearly all actives have a fitted effect of over 45% in size; also: potency is read from the fitted curve at half-maximal effect
Method in brief: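 In this multiplexed counter screen, the reporter plates were subsequently treated with CellTiter-Glo so that cell viability, reflected by luminescence, could be recorded for p53RE-bla cells dosed 16 h with compounds under microsomal activation (HLM and NADPH).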

[8] = p53 small molecule agonists, cell-based qHTS assay with rat liver microsomes: qHTS cell viability counter screen (AID 1963580); also: nearly all actives have a fitted effect of over 45% in size
Method in brief: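 HCT-116 p53RE-bla, 4,000 cells/well, 5 h pre-incubation; cpd + rat liver microsomes 0.5 mg/mL + NADPH 0.5 mg/mL (final); 16 h, 37 C; CellTiter-Glo, 30 min RT; luminescence.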

[9] = molecular target: 5-hydroxytryptamine receptor 2A (Homo sapiens) (UniProt P28223); assay: 5-hydroxytryptamine receptor 2A (HTR2A) small molecule antagonists, cell-based qHTS assay (AID 1963586); also: nearly all actives have a fitted effect of over 45% in size
Sequence of 5-hydroxytryptamine receptor 2A (Homo sapiens) (P28223 whole entry, looked up): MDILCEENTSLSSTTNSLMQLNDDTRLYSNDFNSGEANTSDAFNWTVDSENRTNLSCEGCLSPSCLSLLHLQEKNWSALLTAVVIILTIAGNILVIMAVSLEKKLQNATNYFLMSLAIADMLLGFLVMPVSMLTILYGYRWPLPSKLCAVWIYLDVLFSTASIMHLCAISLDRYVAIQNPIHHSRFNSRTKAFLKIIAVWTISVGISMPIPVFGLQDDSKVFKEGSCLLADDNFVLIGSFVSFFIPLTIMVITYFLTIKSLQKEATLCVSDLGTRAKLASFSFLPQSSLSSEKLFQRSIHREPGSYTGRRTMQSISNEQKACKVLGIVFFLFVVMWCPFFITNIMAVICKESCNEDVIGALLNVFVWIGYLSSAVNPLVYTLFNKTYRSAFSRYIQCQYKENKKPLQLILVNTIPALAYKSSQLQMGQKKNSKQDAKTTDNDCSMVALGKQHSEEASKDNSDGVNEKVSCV
Method in brief: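 Antagonist-mode intracellular calcium assay: DOI (4 nM) added after 5 min compound pre-incubation at room temperature to dye-loaded HTR2A-CHO cells. Fluorescence followed for 3 min, sampled every second.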

[10] = molecular target: 5-hydroxytryptamine receptor 2A (Homo sapiens) (UniProt P28223); assay: 5-hydroxytryptamine receptor 2A (HTR2A) small molecule agonists, cell-based qHTS assay (AID 1963587); also: nearly all actives have a fitted effect of over 30% in size; also: potency is read from the fitted curve at half-maximal effect
Method in brief: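 Kinetic calcium-flux fluorescence (2 min, 1 sec intervals) after compound addition in agonist mode. HTR2A-CHO cells were cultured 18 h, then dye-loaded 1 h at 37 C.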

[11] = molecular target: Muscarinic acetylcholine receptor M1 (Homo sapiens) (UniProt P11229); assay: Cholinergic receptor muscarinic 1 (CHRM1) small molecule antagonists, cell-based qHTS assay (AID 1963588); also: nearly all actives have a fitted effect of over 40% in size
Sequence of Muscarinic acetylcholine receptor M1 (Homo sapiens) (P11229 whole entry, looked up): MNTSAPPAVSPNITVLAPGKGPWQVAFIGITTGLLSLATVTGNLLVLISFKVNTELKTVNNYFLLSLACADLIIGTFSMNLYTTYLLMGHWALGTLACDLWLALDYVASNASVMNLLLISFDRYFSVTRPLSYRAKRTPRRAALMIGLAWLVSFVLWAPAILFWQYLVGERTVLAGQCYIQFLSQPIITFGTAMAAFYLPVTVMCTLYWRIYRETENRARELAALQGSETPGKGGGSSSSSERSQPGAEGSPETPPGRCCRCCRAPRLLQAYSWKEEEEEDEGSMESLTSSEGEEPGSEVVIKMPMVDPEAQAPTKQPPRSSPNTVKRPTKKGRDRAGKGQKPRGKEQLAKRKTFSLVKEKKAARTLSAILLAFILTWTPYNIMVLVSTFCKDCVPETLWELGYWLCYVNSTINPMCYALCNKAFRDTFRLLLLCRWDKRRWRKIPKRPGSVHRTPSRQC
Method in brief: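 CHRM1-CHO calcium-flux assay, antagonist mode. Cells were seeded 18 h, dye-loaded 1 h at 37 C and given compound for 5 min at RT, then acetylcholine was added at 50nM. FDSS fluorescence was read 3 min; 15 concentrations, three runs.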

[12] = molecular target: Muscarinic acetylcholine receptor M1 (Homo sapiens) (UniProt P11229); assay: Cholinergic receptor muscarinic 1 (CHRM1) small molecule agonists, cell-based qHTS assay (AID 1963589); also: nearly all actives have a fitted effect of over 35% in size
Method in brief: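 Measures agonist-induced intracellular calcium rise. Stable human CHRM1 CHO line, 1 h dye load at 37 C, compounds from DMSO, kinetic fluorescence read.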

[13] = molecular target: Beta-2 adrenergic receptor (Homo sapiens) (UniProt P07550); assay: Adrenergic beta2 receptor (ADRB2) small molecule antagonists, cell-based qHTS assay (AID 1963592); also: nearly all actives have a fitted effect of over 50% in size; also: potency is read from the fitted curve at half-maximal effect
Sequence of Beta-2 adrenergic receptor (Homo sapiens) (P07550 whole entry, looked up): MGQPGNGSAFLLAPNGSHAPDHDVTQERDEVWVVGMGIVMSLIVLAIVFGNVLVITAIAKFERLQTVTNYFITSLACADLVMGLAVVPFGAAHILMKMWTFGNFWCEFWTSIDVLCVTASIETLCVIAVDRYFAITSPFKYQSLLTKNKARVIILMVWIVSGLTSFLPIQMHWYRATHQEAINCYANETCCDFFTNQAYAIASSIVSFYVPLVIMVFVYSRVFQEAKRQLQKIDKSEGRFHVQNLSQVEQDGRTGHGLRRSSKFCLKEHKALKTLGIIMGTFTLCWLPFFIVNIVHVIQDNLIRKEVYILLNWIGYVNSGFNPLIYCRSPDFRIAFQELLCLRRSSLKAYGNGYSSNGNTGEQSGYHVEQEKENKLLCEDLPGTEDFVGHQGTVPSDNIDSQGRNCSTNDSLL
Method in brief: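 Cells (CHO, stable ADRB2 overexpression) incubated 18-20hr at 37C; compounds added from DMSO; agonist mix (1nM isoproterenol, 100uM IBMX, 25uM Ro-20-1724) added; 0.5hr RT; d2-cAMP and anti-cAMP-cryptate added; 1hr RT; 665/615 nm read.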

[14] = molecular target: D(2) dopamine receptor (Homo sapiens) (UniProt P14416); assay: Dopamine D2 receptor (DRD2) small molecule agonists, cell-based qHTS assay (AID 1963594); also: nearly all actives have a fitted effect of over 35% in size
Sequence of D(2) dopamine receptor (Homo sapiens) (P14416 whole entry, looked up): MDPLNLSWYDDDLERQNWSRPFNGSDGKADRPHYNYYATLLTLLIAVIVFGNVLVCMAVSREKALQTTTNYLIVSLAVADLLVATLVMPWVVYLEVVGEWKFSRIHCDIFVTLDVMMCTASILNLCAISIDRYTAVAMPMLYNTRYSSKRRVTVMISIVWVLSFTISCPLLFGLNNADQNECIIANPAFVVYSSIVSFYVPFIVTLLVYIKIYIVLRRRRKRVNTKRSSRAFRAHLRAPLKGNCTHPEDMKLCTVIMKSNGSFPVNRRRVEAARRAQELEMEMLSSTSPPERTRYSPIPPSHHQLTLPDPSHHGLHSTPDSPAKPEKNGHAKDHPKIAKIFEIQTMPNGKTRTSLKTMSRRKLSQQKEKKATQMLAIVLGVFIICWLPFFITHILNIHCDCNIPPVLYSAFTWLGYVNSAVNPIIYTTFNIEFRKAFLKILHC
Method in brief: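 cAMP accumulation in DRD2-HEK293 cells measured by HTRF after 1 h detection; compounds added 10 min before NKH477 (200nM […]) forskolin-analogue stimulation, 30 min at room temperature, with Ro20-1724 present at 0.1 mM final.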

[15] = molecular target: D(2) dopamine receptor (Homo sapiens) (UniProt P14416); assay: Dopamine D2 receptor (DRD2) small molecule antagonists, cell-based qHTS assay (AID 1963595; active = well fitted inhibition curve with a large enough effect in the signal ratio in the repeat runs, with a control signal flat; the % refers to the signal ratio; also: potency is read from the fitted curve at half-maximal effect)
Method in brief: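 Human DRD2 antagonist qHTS measuring cAMP by HTRF. The cells are exposed to compound for 10 min, then to NKH477 (200 nM) and quinpirole (12 nM) for 30 min at RT, with Ro20-1724 (0.1 mM) present throughout.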

[16] = p53 small molecule agonists, cell-based qHTS assay: qHTS cell viability counter screen (AID 1963581); also: nearly all actives have a fitted effect of over 45% in size; also: potency is read from the fitted curve at half-maximal effect
Method in brief: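 Following 5 h attachment, HCT-116 p53RE-bla cells took up compound for 16 h at 37 C; the reporter was read with B/G FRET substrate (2 h RT), and viability then via CellTiter-Glo ATP luminescence.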

[17] = p53 small molecule agonists, cell-based qHTS assay (AID 1963582; active = well fitted activation curve with a large enough effect in the signal ratio in the repeat runs, not every such curve was filed as active; the % refers to the signal ratio)
Method in brief: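 In this cell-based concentration-response screen, a p53 response element drives beta-lactamase; cells received DMSO-borne compounds after 5 h culture and were incubated a further 16 h before FRET substrate development.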

[18] = cAMP Responsive Elements (CRE) small molecule antagonists, cell-based qHTS assay (AID 1963591; active = well fitted inhibition curve with a large enough effect in the signal ratio in the repeat runs, not every such curve was filed as active; the % refers to the signal ratio)
Method in brief: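 HEK293T cells carrying a CRE-driven beta-lactamase reporter receive compound and NKH477 (0.25 uM final) for 3 h. Fluorescence from LiveBLAzer B/G FRET substrate is read after 2 h at room temperature.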

[19] = molecular target: Beta-2 adrenergic receptor (Homo sapiens) (UniProt P07550); assay: Adrenergic beta2 receptor (ADRB2) small molecule agonists, cell-based qHTS assay (AID 1963593);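 also: CHO cells stably overexpressing human ADRB2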
Method in brief: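 CHO cells stably over-expressing ADRB2 were plated overnight at 37C, then dosed with compounds plus a stimulation mix containing 100uM IBMX and 25uM Ro-20-1724 for 0.5hr at room temperature. cAMP was measured by HTRF competition, 1hr.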

[20] = cAMP Responsive Elements (CRE) small molecule agonists, cell-based qHTS assay (AID 1963590)
Method in brief: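 A CRE-responsive beta-lactamase reporter in HEK 293T cells was used. Treatment ran 3 h at 37 C; detection used LiveBLAzer B/G FRET substrate for 2 h at room temperature.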

Measured: Potency

S=C1NC=NC2N=CNC12 (centres undefined)
not listed: [16] | [17] | [18] | [19] | [20]
inactive: all other assays above

CC(=O)OC(C)c1ccccc1 (centres undefined)
not listed: [7] | [17] | [18] | [19] | [20]
inactive: all other assays above

CC(=O)NO
not listed: [7] | [10] | [20]
inactive: all other assays above

O=C(O)c1cc(Cl)cc(Cl)c1O
not listed: [8] | [19] | [20]
inactive: all other assays above

Cc1ncc([N+](=O)[O-])n1CC(C)O (centres undefined)
not listed: [8] | [9] | [10] | [11] | [12] | [14]
inactive: all other assays above

O=[N+]([O-])c1ccc2[nH]ncc2c1
not listed: [5] | [19] | [20]
inactive: all other assays above

CC(C)CCCC(=O)O
not listed: [5] | [18] | [19]
inactive: all other assays above

Cc1c[nH]c2ccccc12
not listed: [7] | [14]
inactive: all other assays above

Oc1cccc2[nH]ccc12
not listed: [6] | [7] | [11] | [13] | [20]
inactive: all other assays above

COc1ccc2nc(NC(=O)Nc3ccccc3)sc2c1
active: [1] 596 nM | [13] 11.9 µM
not listed: [7] | [16] | [19]
inactive: all other assays above

CCCOC(=O)c1ccc(N)cc1
not listed: [7] | [19]
inactive: all other assays above

CC(C)=CCC/C(C)=C/CC/C(C)=C/C(=O)OCC(=O)[C@@]1(O)CC[C@H]2[C@@H]3CCC4=CC(=O)C=C[C@]4(C)[C@H]3[C@@H](O)C[C@@]21C
not listed: [8] | [13] | [15] | [17] | [19]
inactive: all other assays above

Cc1ccc(-n2[nH]c(C)c(N=Nc3cccc(-c4cccc(C(=O)O)c4)c3O)c2=O)cc1C
not listed: [7] | [9] | [17] | [19] | [20]
inactive: all other assays above

O=C(O)c1cccc(-c2noc(-c3ccccc3F)n2)c1
active: [7] 15.8 µM | [16] 15.8 µM
not listed: [8] | [9] | [11] | [15] | [18] | [19] | [20]
inactive: all other assays above

O=C(OCC1(COC(=O)c2cccnc2)CCCC(COC(=O)c2cccnc2)(COC(=O)c2cccnc2)C1O)c1cccnc1
not listed: [6] | [8] | [18] | [19] | [20]
inactive: all other assays above

CCCCCCCCCCCCCCN(CCO)CCO
active: [10] 21.9 µM
not listed: [7] | [11] | [12] | [17] | [18] | [19] | [20]
inactive: all other assays above

CCCC(C(=O)OCCN(CC)CC)(c1ccccc1)c1ccccc1
active: [15] 26.6 µM
not listed: [8] | [9] | [11] | [13] | [18] | [19] | [20]
inactive: all other assays above
